HT1080 IDH1KD tx – qHTS for induction of synthetic lethality in tumor cells producing 2HG: qHTS for the HT-1080-IDH1KD cell line | HT-1080 IDH1 knockdown viability, ATP luminescence, 48 h | Potency, µM (top dose mostly 46.1 µM), inactives show at the highest dose activity, negative = toxicity, hits mostly cytotoxic | 2% of 360,000 active | AID 686971, 2013;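 further: potency means the concentration at half of the fitted maximal effect; 0% = DMSO wells and -100% = cell-free medium wells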
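% activity derives from luminescence (CellTiter-Glo), normalised to DMSO and no-cell wells. HT-1080-IDH1KD cells, 750/well, had 48 h compound exposure at 37 °C.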
DT40 TDP1 CPT – qHTS for Inhibitors of human tyrosyl-DNA phosphodiesterase 1 (TDP1): qHTS in cells in presence of CPT; chicken DT40 Tdp1-/-;hTDP1 cells + 20 nM CPT, ATP luminescence, 48 h; Potency, µM (series often up to 46.2 µM), without a hit: at the top dose activity change, negative = growth inhibition, hits mostly inhibitors; 12% of 420,000 active; further: potency means the concentration at half of the fitted maximal effect; nearly all actives have a fitted effect of over 55% in size
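Cell growth measured by CellTiter-Glo luminescence after a minimum 48 h, 37 C compound exposure with 20 nM CPT in Tdp1-knockout DT40 cells stably expressing hTDP1, seeded 400/well; qHTS titration format.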
HT1080NT lethal – qHTS for induction of synthetic lethality in tumor cells producing 2HG: qHTS for the HT-1080-NT fibrosarcoma cell line. HT-1080-NT fibrosarcoma viability, CellTiter-Glo ATP luminescence, 48 h. Potency, µM (series often up to 46.1 µM), for inactives: at the top dose activity, negative = less viability, most hits filed as cytotoxic. 1.6% of 360,000 active;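 further: NT is the 2HG producing partner of a matched IDH1 knockdown line; potency means the concentration at half of the fitted maximal effect; 0% = DMSO-treated cells and -100% = media-only wells without cells; nearly all actives have a fitted effect of over 55% in size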
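Fibrosarcoma NT cells, 750 per well in 5% FBS RPMI, were exposed to compound for 48 hours. Viability: CellTiter-Glo luminescence.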
IL1B secr inh – qHTS for Inhibitors of Inflammasome Signaling: IL-1-beta AlphaLISA Primary Screen; THP-1 LPS/ATP IL-1B secretion, AlphaLISA, 16 h; active compounds read low; activity change, % at 57.5 µM; 4.7% of 360,000 active; in the data active means activity change below about -50%; inconclusive means mostly about -30% to -49%
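Secreted IL-1B measured by AlphaLISA bead assay after 16 h compound exposure of THP-1 cells; compounds (final up to 57.5 uM) added 1 h before LPS (250 ng/mL) and ATP (1.25 mM) stimulation; lower signal means less secretion.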
TDP1 cell noCPT – qHTS for Inhibitors of human tyrosyl-DNA phosphodiesterase 1 (TDP1): qHTS in cells in absence of CPT. 15% of 420,000 active. DT40 Tdp1-/- hTDP1 cells, no CPT, ATP luminescence, 48 h. AID 686978, 2013. Potency, µM (series often up to 46.2 µM), inactives show at the top dose activity change, negative = growth inhibition, usual class: inhibitors; further: potency means the concentration at half of the fitted maximal effect; nearly all actives have a fitted effect of over 55% in size
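Compound effects on proliferation are scored in DT40 Tdp1-/-;hTDP1 cells in the absence of CPT. ATP levels (CellTiter-Glo luminescence) are recorded after a ≥48 hr, 37 °C incubation.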
* = called active by the depositor; i = inactive; ? = inconclusive; · = no result shown; [ ] = another dose, or the depositor's remark. Most compounds without a hit are left out; they make up all but 19% or so of the library. Unless noted, the call rests on the fitted dose curve; in most records, active means well fitted curve in the direction sought with a large enough effect; inconclusive means small, poorly fitted or top-dose-only effect, or another doubt; inactive means no such curve, though single readings can be large; an effect the other way counts as inactive or inconclusive. Unless noted, on the % scale 0 is the no-effect control and ±100 the full control effect.

SMILES	HT1080 IDH1KD tx	DT40 TDP1 CPT	HT1080NT lethal	IL1B secr inh	TDP1 cell noCPT
COc1ccc(CC(=O)N2CCc3cc(OC)c(OC)cc3C2O)cc1OC (configuration not stated)	6%	-2%	5%	-13	-7%
COc1ccc(N2C(=O)CSC23C(=O)N(Cc2cccc(C(F)(F)F)c2)c2ccccc23)cc1 (configuration not stated)	·	?	·	·	15µM*
O=C(Nc1ccc(Br)cc1)c1ccc(F)c(S(=O)(=O)N2CCN(c3ccccn3)CC2)c1	1%	?	-5%	26	7.3µM*
NC(c1ccccc1)c1csc(NC(=O)Nc2ccc(OC(F)(F)F)cc2)n1 (configuration not stated)	18µM*	23µM*	?	-24	-107%
CCC(C)N(C(=O)CSc1nnc(-c2ccco2)n1C)C1CCS(=O)(=O)C1 (configuration not stated)	0%	8%	-4%	4	-1%
CCCCNC(=O)c1cc(-c2ccccc2)sc1N	-18%	15µM*	-24%	?	16µM*
CC(OC(=O)Cn1[nH]c(=O)c2ccccc2c1=O)C(=O)NC1(C#N)CCCCC1 (configuration not stated)	-2%	12%	0%	26	-2%
COc1ccc(S(=O)(=O)N(C)C)cc1NC(=O)C1CCN(c2ncnc3sc(C)c(C)c23)CC1	-29%	21µM*	-15%	-15	9.2µM*
CCN1C(=O)[C@@H]2[C@@H](c3ccc(-c4ccc(Cl)c(Cl)c4)c(OC)c3)N3CCC[C@@]3(C(=O)OC)[C@@H]2C1=O	-25%	8.2µM*	-29%	-18	9.2µM*
OC(COc1cccc2ccccc12)CN1CCCC1 (configuration not stated)	-17%	2%	-2%	-9	-5%
COc1cc(CC(C#N)(CO)c2nc3ccccc3[nH]2)ccc1OC(F)F (configuration not stated)	4%	2%	-11%	-17	?
O=C(NC(=S)Nc1ccc(N2CCCC2)cc1)c1ccc(F)cc1	-22%	-18%	-4%	-7	-22%
COCCn1c(=O)c(C)nc2cnc(N3CCN(C)CC3)nc21	·	-2%	·	·	30%
O=C(C[C@H]1CC[C@@H]2[C@H](COC[C@H](O)CN2C(=O)c2cnccn2)O1)NCc1ccc(Cl)cc1	7%	4%	17%	30	5%
COc1ccc(-c2ccc(C#N)c(SCC(=O)Nc3sc4c(c3C#N)CCC4)n2)cc1OC	6%	23µM*	2%	-5	15µM*
CCCC[C@@H](CNC)NC[C@H](NCCCCC1CCCCC1)C(C)C	?	6.5µM*	?	?	5.2µM*
Cc1c(C)n(CCN(C)C)c2ccc(C(=O)OCCN(C)C)cc12	?	?	?	-25	21µM*
S=c1[nH]nc(-c2cccnc2)n1/N=C/c1ccc(Br)s1	-6%	13%	-1%	18	-3%
CCOc1ccc(-c2nnc(NC(=O)C3CCCC3)o2)cc1	-21%	?	-16%	-1	?
Cc1ccccc1N1CCN(C2CCCN(C(=O)c3ccnn3C)C2)CC1 (configuration not stated)	-2%	?	-6%	20	?
CC1CC(C)CN(C(=O)c2nn(C)c3c2CSc2ccccc2-3)C1 (configuration not stated)	1%	?	7%	-28	23µM*
NC(C(=O)O)c1cc(O)cc(O)c1 (configuration not stated)	·	-3%	·	·	2%
CC(C)(C)C(=O)N1N=C(c2ccc(NS(C)(=O)=O)cc2)CC1c1cccs1 (configuration not stated)	16µM*	?	?	-20	?
O=C1CC(Sc2nnc(-c3ccccc3O)o2)C(=O)N1c1ccccc1 (configuration not stated)	4.5µM*	4.6µM*	?	9	4.6µM*
CCOc1cc(CNCCO)cc(Br)c1OCc1cccs1	11µM*	15µM*	?	-60*	18µM*
SMILES	HT1080 IDH1KD tx	DT40 TDP1 CPT	HT1080NT lethal	IL1B secr inh	TDP1 cell noCPT
COc1ccc(/C=c2\sc3nc(-c4ccccc4)c(-c4ccccc4)n3c2=O)cc1OC	3%	?	7%	-9	16µM*
COC(=O)c1ccc(/C=C(\C#N)c2ccccn2)cc1	-12%	?	-1%	25	?
CN1CCN(CCCNC(=O)CCN2C(=O)COc3ccccc32)CC1	8%	17%	4%	9	20%
CN1CCN(CC(O)(c2ccc(Cl)cc2)c2ccc(Cl)cc2)CC1	21µM*	?	18µM*	-85*	21µM*
C/C(Cn1nnc([N+](=O)[O-])n1)=N\NC(=O)c1ccc(Cl)c(Cl)c1	?	18µM*	?	1	16µM*
Cc1cccc(C)c1NC(=O)C(c1ccccc1)N(C)CCc1ccccc1 (configuration not stated)	?	?	?	18	18µM*
CCOC(=O)c1sc2ncn(CC(=O)Nc3cc(C)on3)c(=O)c2c1C	18%	-10%	8%	-10	2%
CCOC1=NN(c2ccc(Cl)cc2)C(=O)/C1=C\N(C)C	11%	3%	5%	0	-8%
O=C(NN=C1CCCC1)c1ccc(Br)cc1	-2%	2%	0%	-5	-23%
O=C(CC(Nc1cccc(Cl)c1Cl)C(=O)O)c1ccccc1 (configuration not stated)	0%	-22%	-17%	37	12%
O=C(CSc1nc(=O)n(Cc2ccco2)c2c1CCC2)NCc1ccc(Cl)cc1	·	3%	·	·	-22%
CCOC(=O)N(O)c1ccc(C=Cc2ccccc2)cc1	0%	12µM*	3%	?	15µM*
OCCN(CCCn1c(-c2ccncc2)nc2ccccc21)c1nc(CN2CCCCC2)cs1	3%	0%	5%	-10	-14%
Cc1[nH]c2ccc(C(=O)OC(C)C(=O)NC3(C#N)CCCCC3)cc2c1C (configuration not stated)	-7%	?	-13%	-3	?
Cc1cc(C)c2nc(NNC(=O)c3ccc(S(=O)(=O)N4CCCCC4)cc3)sc2c1	?	4.6µM*	?	106	3.3µM*
Cc1ccc(NC(=O)CN(C)C(=O)COc2ccccc2-c2ccccc2)cc1	?	-29%	?	-65*	15µM*

Bioassay records as filed in PubChem.
